# Values joined by “and” are separate entries in the source; they are usually repeats but may differ in a detail not shown here. Identical values can stand only once. Active and inactive are the calls of the source. The calls were made as follows: active = hit-call score of the fitted dose curve at least 0.9, where 1 is the maximum; inactive = score below 0.9.
# Read-out: Signal transducer and activator of transcription 3 (Homo sapiens) (UniProt P40763)
# Experiment: LTEA_HepaRG_STAT3: Life Technologies and Expression Analysis (LTEA) Assay for Signal transducer and activator of transcription (STAT3) using HepaRG (AID 2283529)
# Details: mRNA level, 48 h; actives raise or lower the signal
# Procedure: LTEA_HepaRG is a cell based, multiplexed-readout assay that uses HepaRG, a human liver cell line, with measurements taken at 48 hours after chemical dosing on a 96-well plate.LTEA_HepaRG_STAT3 is one of 102 assay component(s) measured in the LTEA HepaRG cell culture assay. It is a marker of Cell proliferation, survival, death.Data from the assay component LTEA_HepaRG_STAT3 was analyzed into 1 endpoint. This assay endpoint, LTEA_HepaRG_STAT3, was analyzed with bidirectional fitting relative to DMSO as the negative control and baseline of activity. Using a type of inducible reporter, measures of mRNA induction for gain or loss-of-signal activity can be used to understand regulation of transcription factor activity. To generalize the intended target to other relatable targets, this assay endpoint is annotated to the dna binding intended target family, where the subfamily is stat protein.
# A total of 1060 chemcials from the ToxCast library were tested in eight-point concentration-response experiments. Cell culture and cytotoxicity assays were conducted at Thermo Fisher Scientific's Custom Services facility (Madison, WI). A single lot of human HepaRG cells (Thermo Fisher Scientific, Frederick, MD) was used for the cell culture experiments. 96-well format collagen type I coated plates of human HepaRG cells were prepared using established methods. Briefly, cryopreserved HepaRG cells were thawed, plated at a density of approximately 100,000 cells/well in HepaRG Thaw, Plate, and General Purpose media (HPRG770, Thermo Fisher Scientific), and incubated for 48 hours. 0.5% DMSO was selected as vehicle control to balance the requisite need of DMSO in HepaRG cultures to maintain differentiation (for example, baseline metabolism, proportions of hepatocytes vs. cholangiocytes), while enabling further hepatic receptor pathway activation (for example, PXR and CAR) in response to chemical exposure. 48 hours after plating, the culture medium was replaced with HepaRG Serum-Free Incudtion Media. Cells were exposed to each test chemical in duplicate and maintained in CO2 incubators for another 48 hours. Chemical plates were thawed to room temperature and 200x concentrations of treatment groups were prepared. 8-point conentration-reponse curves were made with the highest exposure at 100 uM, followed by half-log dilutions, all in 0.5% DMSO. Each test plate contained variouse controls, induction positive controls (1mM phenobarbital), cytotoxicity positive controls ([…] aflatoxin B1), vehicle controls (0.5% DMSO), and total lysis controls (0.5% DMSO). Cell morphology images were taken using an Essen IncuCyte FLR automated microscope, with six 96-well plates imaged in about 24 minutes. Images were captured and exported and JPEG files. Spent culture media was transfered to black-well plates for the LDH assay, and remaining media was sorted at -80 C for later use. Cells were treated with RLT buffer and frozen until shipped for gene expression analysis. Total RNA was isolated from the cell suspension in 75 uL of Buffer RLT (Qiagen, Germantown, MD 20874) by Quintiles/Expression Analysis (Durham, NC) using a custom isolation procedure. Total RNA from each plate well was transferred to a preamplification plate. Fluidigm's 96.96 Dynamic ArrayTM (Fluidigm, Amsterdam, the Netherlands) technology was used for gene expression analyses by quantitative reverse transcription polymerase chain reaction (qRT-PCR, performed by Quintiles/Expression Analysis, Durham, NC)89. Standard TaqManTM Assays (Applied Biosystems/ThermoFisher Scientific, Foster City, CA) were used to assess the expression of 93 genes selected based on their selectivity and sensitivity to important hepatic receptors known to be modulated by environmental chemicals; importance in human hepatocyte functionality; and hepatotoxicity. […]
# Sequence of Signal transducer and activator of transcription 3 (Homo sapiens) (P40763 whole entry, looked up): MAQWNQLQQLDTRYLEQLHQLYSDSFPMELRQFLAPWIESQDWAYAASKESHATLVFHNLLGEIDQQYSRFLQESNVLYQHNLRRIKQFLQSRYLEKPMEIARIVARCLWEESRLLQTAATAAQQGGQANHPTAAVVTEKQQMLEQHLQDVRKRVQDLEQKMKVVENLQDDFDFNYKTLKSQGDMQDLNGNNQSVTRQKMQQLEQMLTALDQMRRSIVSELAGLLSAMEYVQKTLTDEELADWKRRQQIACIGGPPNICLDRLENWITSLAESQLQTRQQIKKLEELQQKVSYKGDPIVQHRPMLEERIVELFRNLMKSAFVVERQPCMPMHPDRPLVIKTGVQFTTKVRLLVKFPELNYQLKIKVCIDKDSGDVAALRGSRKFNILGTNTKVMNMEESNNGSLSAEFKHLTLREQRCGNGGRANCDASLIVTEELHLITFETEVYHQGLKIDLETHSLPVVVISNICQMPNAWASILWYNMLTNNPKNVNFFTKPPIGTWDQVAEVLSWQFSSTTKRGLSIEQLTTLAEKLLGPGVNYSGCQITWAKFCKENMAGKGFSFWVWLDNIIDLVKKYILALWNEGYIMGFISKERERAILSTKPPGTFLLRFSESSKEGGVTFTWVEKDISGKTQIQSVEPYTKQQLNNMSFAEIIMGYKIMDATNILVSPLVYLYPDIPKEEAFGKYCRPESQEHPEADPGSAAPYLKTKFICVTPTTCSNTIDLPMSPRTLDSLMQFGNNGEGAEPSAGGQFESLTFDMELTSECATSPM
Structure (SMILES),outcome,AC50
COc1cnc(OC)n2nc(NS(=O)(=O)c3c(OCC(F)F)cccc3C(F)(F)F)nc12,inactive,
CCNc1nc(Cl)nc(NCC)n1,inactive,
CN(C)C(=S)SSC(=S)N(C)C,inactive,
CC1=C(C(=O)Nc2ccccc2)SCCO1,inactive,
Cc1c(F)c(F)c(COC(=O)C2C(/C=C(\Cl)C(F)(F)F)C2(C)C)c(F)c1F (stereo not given),inactive,
CCCCC(CC)COC(=O)c1ccccc1C(=O)OCC(CC)CCCC (stereo not given),inactive,
CCOP(=S)(OCC)SCn1c(=O)oc2cc(Cl)ccc21,inactive,
N#Cc1nn(-c2c(Cl)cc(C(F)(F)F)cc2Cl)c(N)c1S(=O)C(F)(F)F (stereo not given),inactive,
C#CCOS(=O)OC1CCCCC1Oc1ccc(C(C)(C)C)cc1 (stereo not given),,36.3 µM (active)
O=C(Nc1ccccc1)Nc1ccnc(Cl)c1,,42.6 µM (active)
C=CCC1=C(C)C(OC(=O)C2C(C=C(C)C)C2(C)C)CC1=O (stereo not given),inactive,
CCON=C(CC)C1=C(O)CC(c2c(C)cc(C)cc2C)CC1=O (stereo not given),inactive,
CCCN(CCC)c1c([N+](=O)[O-])cc(S(N)(=O)=O)cc1[N+](=O)[O-],,94 µM (active) and 50 µM (active) and 77 µM (active)
CON(C)C(=O)Nc1ccc(Cl)c(Cl)c1,inactive,
CCOC(=O)C(Cl)Cc1cc(-n2nc(C)n(C(F)F)c2=O)c(F)cc1Cl (stereo not given),inactive,
CO/C=C(/C(=O)OC)c1ccccc1Oc1cc(Oc2ccccc2C#N)ncn1,inactive,
CNC(=O)ON=CC(C)(C)SC,inactive,
COC(=O)C=C(C)OP(=O)(OC)OC,inactive,
CCCCOC(=O)c1ccccc1C(=O)OCCCC,inactive,
CCCC1COC(Cn2cncn2)(c2ccc(Cl)cc2Cl)O1 (stereo not given),inactive,

Structure (SMILES),outcome,AC50
Fc1ccc(Oc2ccnc3cc(Cl)cc(Cl)c23)cc1,inactive,
COc1nc(NC(C)C)nc(NC(C)C)n1,inactive,
COC(=O)N(OC)c1ccccc1COc1ccn(-c2ccc(Cl)cc2)n1,inactive,
O=C(O)COc1nc(Cl)c(Cl)cc1Cl,inactive,
COc1ccc(C(c2ccc(OC)cc2)C(Cl)(Cl)Cl)cc1,inactive,
CC(C)C1(C)N=C(c2nc3ccccc3cc2C(=O)O)NC1=O (stereo not given),inactive,
C=CC1(C)OC(=O)N(c2cc(Cl)cc(Cl)c2)C1=O (stereo not given),inactive,
OC(c1ccc(Cl)cc1)(c1cncnc1)c1ccccc1Cl (stereo not given),inactive,
CS/C(C)=N/OC(=O)N(C)SN(C)C(=O)O/N=C(\C)SC,inactive,
COP(=S)(OC)Oc1nc(Cl)c(Cl)cc1Cl,inactive,
CC1COC(Cn2cncn2)(c2ccc(Oc3ccc(Cl)cc3)cc2Cl)O1 (stereo not given),inactive,
CC(C)(C)c1ccc(CSc2cnn(C(C)(C)C)c(=O)c2Cl)cc1,inactive,
CCOc1cc(Oc2ccc(C(F)(F)F)cc2Cl)ccc1[N+](=O)[O-],inactive,
COP(N)(=O)SC (stereo not given),inactive,
COC(=O)C(C)Oc1ccc(Oc2ccc(Cl)cc2Cl)cc1 (stereo not given),inactive,
Oc1ccccc1-c1ccccc1,inactive,
CNC(=S)S,inactive,
Cc1cc(Cl)ccc1OCC(=O)O,inactive,
Cc1ccc(-c2c(Cl)nc(C#N)n2S(=O)(=O)N(C)C)cc1,,18.4 µM (active)
CCCCNC(=O)n1c(NC(=O)OC)nc2ccccc21,inactive,
